Bioassay records from PubChem BioAssay.
DAX1 inh-1 = DAX1 (NR0B1) inhibition, primary screen; HEK293T StAR-luciferase reporter, SF-1/DAX-1 repression relief; inhibition, % at 6.8 µM; actives 1.1% (n = 370,000); AID 652010;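 active = inhibition above the mean over all tested compounds plus 3 SD, cut at about 3.6% in these data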;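 also: higher inhibition means more luminescence from relief of DAX-1 repression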
hgDAF-12 ag = hgDAF-12 agonism, primary luciferase screen; actives 1.8% (n = 370,000); HEK293 GAL4-hgDAF12 UAS-luciferase reporter, agonist luminescence; normalized to butyrate control; activation, % at 6.8 µM;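 active = activation above a cutoff set at the mean of all screened compounds plus 3 SD, cut at about 10% in these data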
hcDAF12 agonist = activators of H. contortus DAF-12 nuclear receptor | HEK293 hcDAF-12 lit1-tk-luc reporter, luminescence; 0% DMSO, 100% Δ7-dafachronic acid | activation, % at 6.8 µM | actives 1.4% (n = 370,000);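 active = activation above the mean of all tested compounds plus 3 SD, cut at about 5.5% in these data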
DAX1 inh-2 = NR0B1 (DAX1) inhibition | inhibition, % at 6.75 µM | HEK293 Gal4-DAX1 luciferase reporter, luminescence | actives 0.99% (n = 340,000) | AID 504766 | P51843;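 active = inhibition above the mean over all tested compounds plus 3 SD, cut at about 4.2% in these data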;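 also: inhibition shows as a rise in luminescence from relieved DAX1 repression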
Target sequence (P51843 207-470 limits assumed): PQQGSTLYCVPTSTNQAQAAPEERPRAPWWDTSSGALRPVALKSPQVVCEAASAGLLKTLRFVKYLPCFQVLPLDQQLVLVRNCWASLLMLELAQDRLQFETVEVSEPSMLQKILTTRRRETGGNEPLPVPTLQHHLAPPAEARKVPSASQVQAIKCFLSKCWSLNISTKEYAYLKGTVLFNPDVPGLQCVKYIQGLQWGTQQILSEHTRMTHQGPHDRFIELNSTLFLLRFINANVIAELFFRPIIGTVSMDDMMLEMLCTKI
AHR activator = activates the human aryl hydrocarbon receptor; actives 2.5% (n = 320,000); AID 2796; AHR-responsive luciferase reporter cells, luminescence; activation, % at 5 µM; in the data active = activation above about 47%
ssDAF-12 act = activates DAF-12 receptor from parasite S. stercoralis | HEK293 ssDAF-12/GRIP1 lit1-tk-luc reporter, luminescence; % of 3 µM dafachronic acid response | activation, % at 6.8 µM | actives 1% (n = 370,000);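 active = activation above the mean over all tested compounds plus 3 SD, cut at about 0.9% in these data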
Hits are given with their value. An excerpt weighted towards active compounds, which were near 5.7% of everything screened.

What do the screens show for `O=C(NC1CC1)C1=C[C@@H](C2CC2)C[C@@H](OCc2ccc(CO)cc2)O1`?
DAX1 inh-1: inactive; hgDAF-12 ag: inactive; hcDAF12 agonist: inactive; DAX1 inh-2: inactive; AHR activator: inactive; ssDAF-12 act: inactive

What do the screens show for `COc1ccccc1C(=O)Nc1cccc(N(C)S(C)(=O)=O)c1`?
DAX1 inh-1: inactive; hgDAF-12 ag: inactive; hcDAF12 agonist: inactive; DAX1 inh-2: inactive; AHR activator: 50.7; ssDAF-12 act: inactive

How did COC(=O)C1=C(C)N(Cc2cccc(C(F)(F)F)c2)C(=NCc2ccc(OC)cc2)NC1c1ccc(Cl)cc1 (stereo not drawn) do in these assays?
DAX1 inh-1: inactive; hgDAF-12 ag: inactive; hcDAF12 agonist: inactive; ssDAF-12 act: inactive

How did CCSc1ncc(/C=N/Nc2ccc(F)cc2)n1C do in these assays?
DAX1 inh-1: inactive; hgDAF-12 ag: inactive; hcDAF12 agonist: inactive; DAX1 inh-2: inactive; AHR activator: 77; ssDAF-12 act: inactive

What do the screens show for `O=C(N/N=C/c1ccoc1)c1ccccc1`?
DAX1 inh-1: 6.4; hgDAF-12 ag: 11; hcDAF12 agonist: inactive; DAX1 inh-2: inactive; AHR activator: inactive; ssDAF-12 act: 1.1

What do the screens show for `COc1cccc(C(=O)Nc2cccc(NC(=O)c3ccccc3Cl)c2)c1`?
DAX1 inh-1: inactive; hgDAF-12 ag: inactive; hcDAF12 agonist: inactive; DAX1 inh-2: inactive; AHR activator: inactive; ssDAF-12 act: inactive

How did Cc1ccc(C(=O)CN(CCCC(N)=O)S(=O)(=O)c2ccc([N+](=O)[O-])cc2)cc1 do in these assays?
DAX1 inh-1: inactive; hgDAF-12 ag: inactive; hcDAF12 agonist: inactive; DAX1 inh-2: inactive; AHR activator: inactive; ssDAF-12 act: inactive

What do the screens show for `O=C1c2cccc3cccc(c23)C(=O)N1CCCN(C(=O)c1cccs1)c1cccc(F)c1`?
DAX1 inh-1: inactive; hgDAF-12 ag: inactive; hcDAF12 agonist: inactive; DAX1 inh-2: inactive; AHR activator: 51; ssDAF-12 act: inactive

How did CC(C)(C)C(=O)Nc1ccc(-c2cn3ccsc3n2)cc1 do in these assays?
DAX1 inh-1: inactive; hgDAF-12 ag: inactive; hcDAF12 agonist: 5.9; DAX1 inh-2: inactive; AHR activator: inactive; ssDAF-12 act: inactive

How did S=C(NCCc1ccccn1)Nc1ccccc1Cl do in these assays?
DAX1 inh-1: inactive; hgDAF-12 ag: inactive; hcDAF12 agonist: inactive; DAX1 inh-2: inactive; AHR activator: inactive; ssDAF-12 act: inactive

How did O=C(NCc1ccccc1)C(c1ccc(F)cc1)N(C(=O)c1csnn1)C1CCCC1 (stereo not drawn) do in these assays?
DAX1 inh-1: inactive; hgDAF-12 ag: inactive; hcDAF12 agonist: inactive; DAX1 inh-2: inactive; AHR activator: inactive; ssDAF-12 act: inactive

Results for N#C/C(=C\c1c[nH]c2ccccc12)c1nnc2n1CCCCC2 ?
DAX1 inh-1: inactive; hgDAF-12 ag: inactive; hcDAF12 agonist: inactive; DAX1 inh-2: inactive; AHR activator: inactive; ssDAF-12 act: inactive

Results for O=C(NCc1nc2ncc(Br)cc2[nH]1)c1ccccc1 ?
DAX1 inh-1: inactive; hgDAF-12 ag: inactive; hcDAF12 agonist: inactive; DAX1 inh-2: inactive; AHR activator: 78.0; ssDAF-12 act: inactive

What do the screens show for `Cc1cc(C)n(-c2ccc(C(=O)NCC(=O)Nc3cc(Cl)ccc3Cl)cc2)n1`?
DAX1 inh-1: inactive; hgDAF-12 ag: inactive; hcDAF12 agonist: inactive; DAX1 inh-2: inactive; AHR activator: inactive; ssDAF-12 act: inactive

What do the screens show for `CC(C)n1c(CCC(=O)O)ccc1-c1ccccc1`?
DAX1 inh-1: inactive; hgDAF-12 ag: inactive; hcDAF12 agonist: inactive; DAX1 inh-2: 4.3; AHR activator: inactive; ssDAF-12 act: inactive

What do the screens show for `CCn1c(COc2ccccc2C)nnc1SCC(=O)NC1CCCC1`?
DAX1 inh-1: inactive; hgDAF-12 ag: inactive; hcDAF12 agonist: inactive; DAX1 inh-2: inactive; AHR activator: inactive; ssDAF-12 act: inactive

Results for CCN1CCN(c2cc3c(nn2)Oc2ccccc2N3C)CC1 ?
DAX1 inh-1: inactive; hgDAF-12 ag: 12; hcDAF12 agonist: inactive; DAX1 inh-2: inactive; AHR activator: inactive; ssDAF-12 act: inactive

Results for CC(=O)Nc1cc2c3c(cccc3c1)-c1ccccc1-2 ?
DAX1 inh-1: inactive; hgDAF-12 ag: 11; hcDAF12 agonist: inactive; DAX1 inh-2: inactive; ssDAF-12 act: inactive

How did COc1ccc(-c2nc3ccccc3c(=O)n2Cc2ccccc2)cc1COc1ccc(NC(C)=O)cc1 do in these assays?
hgDAF-12 ag: inactive; hcDAF12 agonist: inactive; ssDAF-12 act: inactive

What do the screens show for `Cc1nc2c3ccccc3n(CC#N)c(=O)n2n1`?
DAX1 inh-1: inactive; hgDAF-12 ag: inactive; hcDAF12 agonist: 6.1; DAX1 inh-2: inactive; AHR activator: inactive; ssDAF-12 act: inactive

How did CCCn1c2ccccc2c2nc3ccccc3nc21 do in these assays?
DAX1 inh-1: inactive; hgDAF-12 ag: inactive; hcDAF12 agonist: inactive; DAX1 inh-2: inactive; AHR activator: 78.5; ssDAF-12 act: inactive

What do the screens show for `Cc1sc2nc(SCC(=O)N3CCCCC3)[nH]c(=O)c2c1C`?
DAX1 inh-1: inactive; hgDAF-12 ag: inactive; hcDAF12 agonist: inactive; DAX1 inh-2: inactive; AHR activator: inactive; ssDAF-12 act: inactive

How did O=c1cccccc1NN=C1CCCCCC1 do in these assays?
DAX1 inh-1: inactive; hgDAF-12 ag: inactive; hcDAF12 agonist: inactive; DAX1 inh-2: inactive; AHR activator: inactive; ssDAF-12 act: inactive

Results for Brc1ccc(-c2nnc(-c3ccc4c(c3)OCO4)o2)o1 ?
DAX1 inh-1: inactive; hgDAF-12 ag: inactive; hcDAF12 agonist: inactive; DAX1 inh-2: inactive; AHR activator: inactive; ssDAF-12 act: inactive

What do the screens show for `O=C(Nc1ccccc1)Nc1cccc(-c2cn3cccnc3n2)c1`?
DAX1 inh-1: inactive; hgDAF-12 ag: inactive; hcDAF12 agonist: inactive; DAX1 inh-2: inactive; AHR activator: inactive; ssDAF-12 act: inactive

How did COC(=O)CNC(=O)COC(=O)/C=C/c1ccccc1[N+](=O)[O-] do in these assays?
DAX1 inh-1: inactive; hgDAF-12 ag: inactive; hcDAF12 agonist: inactive; DAX1 inh-2: inactive; AHR activator: inactive; ssDAF-12 act: 2.0

How did Cc1ccc(Cc2c(-c3ccc(C)cc3)nc3ccc(Cl)cn23)cc1 do in these assays?
DAX1 inh-1: 3.8; hgDAF-12 ag: inactive; hcDAF12 agonist: inactive; DAX1 inh-2: inactive; ssDAF-12 act: inactive

What do the screens show for `S=C(Nc1ccccc1Cl)N1CCC(c2ccccc2)C1` (stereo not drawn)?
DAX1 inh-1: inactive; hgDAF-12 ag: 10.9; hcDAF12 agonist: inactive; DAX1 inh-2: 4.6; AHR activator: inactive; ssDAF-12 act: inactive

What do the screens show for `CCCNC(=O)c1cc(-c2ccc(OC)cc2)on1`?
DAX1 inh-1: inactive; hgDAF-12 ag: inactive; hcDAF12 agonist: inactive; DAX1 inh-2: inactive; AHR activator: inactive; ssDAF-12 act: inactive

What do the screens show for `C=CCCC1CN(Cc2ccc(OC)cc2)S(=O)(=O)c2c(Oc3cc(C)c(C)c(C)c3)cccc2O1` (stereo not drawn)?
DAX1 inh-1: inactive; hgDAF-12 ag: inactive; hcDAF12 agonist: inactive; ssDAF-12 act: inactive

What do the screens show for `N/C(=N\OC(=O)/C=C/c1ccccc1)c1ccc(Cl)cc1`?
DAX1 inh-1: inactive; hgDAF-12 ag: inactive; hcDAF12 agonist: inactive; AHR activator: inactive; ssDAF-12 act: inactive

What do the screens show for `Cc1ccc(C)c(Nc2nc(N)c3ccccc3n2)c1`?
DAX1 inh-1: inactive; hgDAF-12 ag: 12; hcDAF12 agonist: inactive; DAX1 inh-2: 4.5; AHR activator: inactive; ssDAF-12 act: inactive

What do the screens show for `CCN1CCN(C(=S)c2ccc(O)cc2)CC1`?
DAX1 inh-1: inactive; hgDAF-12 ag: inactive; hcDAF12 agonist: inactive; DAX1 inh-2: 7.5; AHR activator: inactive; ssDAF-12 act: inactive
